Bioassay records deposited in PubChem BioAssay by National Center for Advancing Translational Sciences (NCATS).
Pf growth 48h: inhibits P. falciparum growth in the first generation, 48 h; Potency, µM (series often up to 28.7 µM), inactives show at the highest dose activity change, negative = inhibition, most hits filed as inhibitors; P. falciparum luciferase growth in erythrocytes, 48 h; 5.9% of 310,000 active; further: potency means the concentration at half of the fitted maximal effect; on the % scale 0 is the no-effect control and ±100 the full control effect
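Growth was read as firefly luciferase luminescence after a 48 h, 37 C, 5% CO2 exposure of compounds to reporter-bearing P. falciparum cultures (0.1% parasitemia, 2% hematocrit final) in Albumax-supplemented RPMI 1640.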
Pf growth 96h: P. falciparum growth inhibition at 96 hour, primary screen for plastid delayed-death inhibitors. 6.9% of 320,000 active. AID 504834. P. falciparum luciferase reporter growth, 96 h. Potency, µM (series often up to 28.7 µM), inactives show at the highest dose activity change, negative = inhibition, hits mostly inhibitors; further: potency means the concentration at half of the fitted maximal effect; on the % scale 0 is the no-effect control and ±100 the full control effect
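Readout is luminescence from an integrated firefly luciferase in P. falciparum. Red cells, 2% hematocrit and 0.05% parasitemia final, were cultured with compound through two parasite generations (96 hours) at 37 C, 5% CO2.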
SARS PLpro yeast: blocks SARS-CoV papain-like protease in a yeast assay; S. cerevisiae expressing SARS-CoV PLpro, growth rescue; Potency, µM (titrated, usually from 32.9 µM), inactives show top-dose activity, positive = growth rescue, hits mostly activators; 0.19% of 330,000 active; AID 485353; calls by dose curve; further: potency means the concentration at half of the fitted maximal effect; 0% is about no effect; nearly all actives have a fitted effect of over 55% in size
HCV inh: HCV inhibition. Huh7.5.1 HCVcc-Cre infection, luciferase reporter, 44 h. Potency, µM (top dose mostly 41.8 µM), for inactives: at the highest dose activity change, negative = inhibition, actives largely listed as inhibitors. 3.4% of 340,000 active. AID 651820; further: potency means the concentration at half of the fitted maximal effect; on the % scale 0 is the no-effect control and ±100 the full control effect
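Infectious HCV cell culture screen: compound-treated cells (1,000/well, pre-plated 4 h) are infected with HCVcc-Cre at roughly 0.5 moi and grown 44 h. Infection is quantified by luciferase signal after 15 min substrate incubation at room temperature.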
Sm TGR block: blocks Schistosoma mansoni thioredoxin glutathione reductase; Potency, µM (series often up to 114 µM), for the others: at the top dose activity change, negative = inhibition, usual class: inhibitors; 3% of 360,000 active; purified TGR, DTNB reduction, TNB absorbance 405 nm; Q962Y6; further: potency means the concentration at half of the fitted maximal effect; on the % scale 0 is the no-effect control and ±100 the full control effect; nearly all actives have a fitted effect of over 60% in size
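TGR 20 nM + NADPH 100 uM (dispensed conc.), cpd preinc 15 min RT; start with NADPH (500 uM addition) then DTNB (15 mM addition). Kinetic TNB absorbance, 405 nm filter. Four-parameter Hill fit across titration.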
HCMV antiviral: inhibitors of human cytomegalovirus | 4.5% of 410,000 active | AID 1259415 | HFF cells, HCMV-luciferase reporter, 72 h; hits give low values | activity change, negative = inhibition, % at 57.5 µM; in the data active means activity change below about -60%; inconclusive means no clear call, values can overlap the other calls; inactive means above about -39%; further: on the % scale 0 is the no-effect control and ±100 the full control effect
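After 16 h attachment at 37C, HFF cells received test compound and HCMV-luciferase (1 PFU/cell); reporter luminescence read 72 h later, data normalized against buffer-only and known inhibitor Salinomycin.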
* = called active by the depositor; [ ] = remark or other dose. Most compounds without a hit are left out; they make up all but 15% or so of the library. Unless noted, the call rests on the fitted dose curve; in most records, active means well fitted curve in the direction sought with a large enough effect; inconclusive means small, poorly fitted or top-dose-only effect, or another doubt; inactive means no such curve, though single readings can be large; an effect the other way counts as inactive or inconclusive.

Results for COc1ccc(C(=O)COC(=O)c2cc(S(=O)(=O)N3CCCCC3)ccc2N2CCOCC2)c(OC)c1 ?
Pf growth 48h: 9.3µM*; Pf growth 96h: 9.3µM*; SARS PLpro yeast: -15%; HCV inh: inconclusive; Sm TGR block: 5%; HCMV antiviral: -20

What do the screens show for `O=C(CCNc1cccc(F)c1)c1cc2ccccc2o1`?
Pf growth 48h: 20%; Pf growth 96h: inconclusive; SARS PLpro yeast: -4%; HCV inh: -18%; Sm TGR block: 0.35µM*; HCMV antiviral: inconclusive

Results for CN(C)c1ccc(C(CNC(=O)c2ccc(-c3ccccc3)cc2)N2CCOCC2)cc1 (stereo unspecified) ?
Pf growth 48h: 13µM*; Pf growth 96h: inconclusive; SARS PLpro yeast: 0%; HCV inh: 8%; Sm TGR block: -1%; HCMV antiviral: inconclusive

Results for CC1CN(c2ccnc3cc(Cl)ccc23)CC(C)O1 (stereo unspecified) ?
Pf growth 48h: inconclusive; Pf growth 96h: inconclusive; SARS PLpro yeast: 14%; HCV inh: inconclusive; Sm TGR block: 11%; HCMV antiviral: 5

How did Cc1ccc(-c2csc(N3CCN(c4ccc5nc(-c6ccncc6)n(CCN6CCCCC6)c5c4)CC3)n2)cc1 do in these assays?
Pf growth 48h: 1.5µM*; Pf growth 96h: inconclusive; SARS PLpro yeast: -9%; HCV inh: inconclusive; Sm TGR block: 26%

How did Cc1nn(CC(=O)Nc2cccnc2)c(C)c1[N+](=O)[O-] do in these assays?
Pf growth 48h: 29%[5.75 µM]; Pf growth 96h: -5%; SARS PLpro yeast: 0%; HCV inh: 2%; Sm TGR block: 2%; HCMV antiviral: inconclusive

What do the screens show for `CCc1ccc2c(c1)cc(CN(C(=S)Nc1ccccc1C)C1CC1)c1nnnn12`?
Pf growth 48h: 3.3µM*; Pf growth 96h: inconclusive; SARS PLpro yeast: 2%; HCV inh: -8%; Sm TGR block: -10%; HCMV antiviral: 17

What do the screens show for `O=C(Nc1cccc(NC(=O)c2ccccc2Cl)c1)c1cccs1`?
Pf growth 48h: 16%; Pf growth 96h: -9%; SARS PLpro yeast: -5%; HCV inh: inconclusive; Sm TGR block: -2%; HCMV antiviral: -81*

Results for Cc1ccc(N(C(=O)c2snc(C(N)=O)c2N)C(C(=O)NCCC(C)C)c2ccco2)cc1 (stereo unspecified) ?
Pf growth 48h: -25%; Pf growth 96h: inconclusive; SARS PLpro yeast: 0%; HCV inh: 32µM*; Sm TGR block: -8%; HCMV antiviral: -63*

How did COc1cc(/C=N/NC(=O)c2ccc(N(C)S(=O)(=O)c3ccccc3)cc2)cc(OC)c1OC do in these assays?
Pf growth 48h: -2%; Pf growth 96h: inconclusive; SARS PLpro yeast: -24%; HCV inh: inconclusive; Sm TGR block: -3%; HCMV antiviral: -18

What do the screens show for `Cc1[nH][nH]c(=O)c1C(c1ccc(-c2ccc(Cl)c(C(=O)O)c2)o1)c1c(C)[nH][nH]c1=O`?
Pf growth 48h: 38%; Pf growth 96h: -22%; SARS PLpro yeast: 1%; HCV inh: 1%; Sm TGR block: 16µM*; HCMV antiviral: -7

How did CN(NC(=O)c1ccc(Cl)cc1)c1nc(-c2ccccc2)nnc1C(F)(F)F do in these assays?
Pf growth 48h: 91%; Pf growth 96h: 76%; SARS PLpro yeast: -1%; HCV inh: -26%; Sm TGR block: 10%; HCMV antiviral: -105*

How did CC(C)N(Cc1nc(-c2ccc(Cl)cc2)no1)C(=O)C(c1ccccc1)c1ccccc1 do in these assays?
Pf growth 96h: 8.3µM*; SARS PLpro yeast: -15%; HCV inh: -16%; Sm TGR block: -1%; HCMV antiviral: -26

What do the screens show for `Cc1ccc(C(=O)OCC(=O)c2ccc(S(=O)(=O)N3CCCCC3)cc2)o1`?
Pf growth 48h: -10%; Pf growth 96h: 2%; SARS PLpro yeast: -4%; HCV inh: 11%; Sm TGR block: -2%; HCMV antiviral: -5

Results for Cc1ccc(CSc2ncnc3c2cnn3-c2ccccc2)cc1 ?
Pf growth 48h: 54%; Pf growth 96h: 23%; SARS PLpro yeast: 7%; HCV inh: 1%; Sm TGR block: -1%; HCMV antiviral: -16

How did CCOC(=O)N1CCN(C(=O)CN(Cc2ccc(Cl)cc2)S(=O)(=O)c2ccc(C)cc2)CC1 do in these assays?
Pf growth 96h: 1.9µM*; SARS PLpro yeast: -2%; HCV inh: inconclusive; Sm TGR block: -16%; HCMV antiviral: -38

Results for Nc1nonc1-n1nnc(C(=O)N/N=C/c2ccccc2Cl)c1COc1ccc(F)cc1 ?
Pf growth 48h: 2%; Pf growth 96h: 14%; SARS PLpro yeast: -1%; HCV inh: 13%; Sm TGR block: 3%; HCMV antiviral: 41

What do the screens show for `O=C(Nc1nnc(Cc2ccccc2F)s1)c1ccccc1Cl`?
Pf growth 48h: 37%; Pf growth 96h: -7%; SARS PLpro yeast: 5%; HCV inh: 7%; Sm TGR block: -13%; HCMV antiviral: 18

Results for CCc1c(C)c(C#N)c2nc3ccccc3n2c1NCCOC ?
Pf growth 48h: 1.7µM*; Pf growth 96h: inconclusive; SARS PLpro yeast: -2%; HCV inh: -4%; Sm TGR block: 40µM*; HCMV antiviral: inconclusive

How did Cc1ccccc1CNC(=O)CCC(=O)N1CCOc2ccc(Cl)cc21 do in these assays?
Pf growth 48h: -30%; Pf growth 96h: inconclusive; SARS PLpro yeast: 0%; HCV inh: -28%; Sm TGR block: -19%; HCMV antiviral: -37

What do the screens show for `COC(=O)CCSc1nc(N2CCOCC2)c2c(c1C#N)CC(C)(C)OC2`?
Pf growth 48h: inconclusive; Pf growth 96h: inconclusive; SARS PLpro yeast: 1%; HCV inh: 0%; Sm TGR block: -26%; HCMV antiviral: 6

Results for Cc1c(C(=O)N2CCN(c3ccccc3F)CC2)sc2nc(-c3ccccc3)cn12 ?
Pf growth 48h: 2%; Pf growth 96h: 1.9µM*; SARS PLpro yeast: 6%; HCV inh: inconclusive; Sm TGR block: 12%; HCMV antiviral: -32

Results for CCCn1c(C)nc2cc(Cl)c(N3CCN(c4nc(-c5ccc(C)cc5)cs4)CC3)cc21 ?
Pf growth 48h: 8.3µM*; Pf growth 96h: 5.2µM*; SARS PLpro yeast: -15%; HCV inh: inconclusive; Sm TGR block: -28%; HCMV antiviral: -39

How did CCc1ccccc1NC(=O)Cn1nc2c3cc(F)ccc3n(Cc3cccc(C)c3)cc-2c1=O do in these assays?
Sm TGR block: 8%; HCMV antiviral: 7

How did O=C(Cn1ncc2c1-c1ccccc1OC2)N1CCN(c2ccccc2)CC1 do in these assays?
Sm TGR block: 4%; HCMV antiviral: -17

How did Cc1ccc(CCNC(=O)c2ccc3c(c2)N(Cc2ccc(F)cc2)CCS3)cc1 do in these assays?
Sm TGR block: -5%; HCMV antiviral: 1
